# Records with an inconclusive call do not appear. Entries that show only a call come without a potency. Unmarked numbers belong to inactive results. Active and inactive are the calls of the source. Unless noted, calls follow the shape of the dose curve; as a rule, active = well fitted curve in the direction sought with a large enough effect in the repeat runs; inconclusive = weak or mixed curves; inactive = no such curve, though single readings can be large; an effect the other way counts as inactive or inconclusive.
# Experiments:
# [1] = qHTS assay to identify aromatase inhibitors - cell viability counter screen (AID 743084);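 also: cells stimulated with testosterone during compound exposure; nearly all actives have a fitted effect of over 55% in size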
# [2] = molecular target: Aryl hydrocarbon receptor (Homo sapiens) (UniProt P35869); test: qHTS assay to identify small molecule that activate the aryl hydrocarbon receptor (AhR) signaling pathway (AID 743085); also: nearly all actives have a fitted effect of over 15% in size; also: potency is read from the fitted curve at half-maximal effect;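 as to activation: HG2L7.5c1 human HepG2 liver cells with stably integrated DRE-driven firefly reporter; series mostly up to about 70 µM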
# Procedure, shortened: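 Measured in HG2L7.5c1 cells: CellTiter-Fluor signal (30 min incubation, 37C) for viability, then luciferase luminescence (30 min, room temperature). Compound contact time was 24 h at 37C, following a 5 h pre-incubation.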
# [3] = qHTS assay to identify small molecule that activate the aryl hydrocarbon receptor (AhR) signaling pathway - cell viability counter screen (AID 743086);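 also: HepG2 liver cells carrying the AhR DRE luciferase reporter; series mostly up to about 70 µM; nearly all actives have a fitted effect of over 45% in size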
# Procedure, shortened: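 HepG2-AhR-luc (HG2L7.5c1) cells, 4000/well, treated 24 h at 37 C with compound; viability measured as CellTiter-Fluor fluorescence after 30 min in the same wells as the luciferase read.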
# [4] = molecular target: Peroxisome proliferator-activated receptor gamma (Homo sapiens) (UniProt P37231); test: qHTS assay to identify small molecule agonists of the peroxisome proliferator-activated receptor gamma (PPARg) signaling pathway (AID 743094; active = well fitted activation curve with a large enough effect in the signal ratio in the repeat runs, not every such curve was filed as active; the % refers to the signal ratio)
# Procedure, shortened: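 Fluorescence-based beta-lactamase readout in HEK293H PPARg UAS-bla cells after 17 h compound exposure (37C) and 1 h B/G FRET substrate incubation at room temperature.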
# [5] = molecular target: Peroxisome proliferator-activated receptor gamma (Homo sapiens) (UniProt P37231); test: qHTS assay to identify small molecule antagonists of the peroxisome proliferator-activated receptor gamma (PPARg) signaling pathway (AID 743191; calls by dose curve; also: series mostly up to about 63 µM; nearly all actives have a fitted effect of over 30% in size)
# Procedure, shortened: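 GeneBLAzer PPARg UAS-bla HEK293H cells, 5 h post-plating, exposed to compounds 17 h at 37C. LiveBLAzer B/G FRET substrate added for 1 h at room temperature; beta-lactamase reporter read by fluorescence intensity.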
# [6] = qHTS assay to identify small molecule antagonists of the peroxisome proliferator-activated receptor gamma (PPARg) signaling pathway - cell viability counter screen (AID 743194); also: nearly all actives have a fitted effect of over 55% in size
# Procedure, shortened: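 Cytotoxicity counter screen in PPARg-bla HEK293H cells, same wells as reporter assay. Compounds plus 50 nM rosiglitazone (final) for 17 h at 37 C, then viability read by CellTiter-Glo luminescence.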
# [7] = qHTS assay for small molecule agonists of the antioxidant response element (ARE) signaling pathway (AID 743202; active = well fitted activation curve with a large enough effect in the signal ratio in the repeat runs, not every such curve was filed as active; the % refers to the signal ratio; also: potency is read from the fitted curve at half-maximal effect)
# Procedure, shortened: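 HepG2 ARE-bla cells; 16 h treatment at 37 C; FRET-based beta-lactamase fluorescence read after 2 h substrate incubation at room temperature.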
# [8] = qHTS assay for small molecule agonists of the antioxidant response element (ARE) signaling pathway - cell viability counter screen (AID 743203; calls by dose curve; also: nearly all actives have a fitted effect of over 55% in size)
# Procedure, shortened: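 Parallel cytotoxicity read-out for the ARE-bla screen: HepG2 reporter cells, 16 hrs with compounds, then CellTiter-Glo luminescence.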
# [9] = qHTS assay for small molecule activators of the heat shock response signaling pathway - cell viability counter screen (AID 743209); also: nearly all actives have a fitted effect of over 50% in size
# Procedure, shortened: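 To flag cytotoxic compounds, HSE-bla HeLa cells plated at 1500 cells/well were dosed for 5 h at 37 C, followed by the reporter FRET read and then CellTiter-Glo, with luminescence recorded 30 min after reagent addition.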
# [10] = qHTS assay for small molecule activators of the heat shock response signaling pathway (AID 743210; active = well fitted activation curve with a large enough effect in the signal ratio in the repeat runs, with a control signal flat, not every such curve was filed as active; the % refers to the signal ratio;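 also: HeLa cells with beta-lactamase reporter driven by heat shock elements; series mostly up to about 63 µM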)
# Procedure, shortened: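 Following overnight attachment, HSE-bla HeLa cells received test compounds for 5 h at 37 C; beta-lactamase activity was then detected via FRET substrate fluorescence.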
# [11] = qHTS assay to identify small molecule agonists of the peroxisome proliferator-activated receptor delta (PPARd) signaling pathway - cell viability counter screen (AID 743211); also: nearly all actives have a fitted effect of over 55% in size
# Procedure, shortened: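 Following 5 h plating at 37 C and 5% CO2, PPARd UAS-bla HEK293H cells took up test compounds for 17 h. Viability was quantified by luminescence 30 min after CellTiter-Glo addition at room temperature.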
# [12] = molecular target: Peroxisome proliferator-activated receptor delta (Homo sapiens) (UniProt Q03181); test: qHTS assay to identify small molecule agonists of the peroxisome proliferator-activated receptor delta (PPARd) signaling pathway (AID 743212; calls by dose curve)
# Procedure, shortened: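 Tox21 library screened in GeneBLAzer PPARd UAS-bla HEK293H cells. After compound treatment at 37 C, a FRET-based beta-lactamase substrate was applied for 2 h and fluorescence recorded.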
# [13] = qHTS assay to identify small molecule antagonists of the peroxisome proliferator-activated receptor delta (PPARd) signaling pathway - cell viability counter screen (AID 743213); also: nearly all actives have a fitted effect of over 50% in size
# Procedure, shortened: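 HEK293H PPARd UAS-bla cells, 5 h pre-incubation, compound + L165041 300 nM final, 17 h 37 C; B/G FRET substrate 2 h RT; then CellTiter-Glo 30 min RT, luminescence.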
# [14] = molecular target: Peroxisome proliferator-activated receptor delta (Homo sapiens) (UniProt Q03181); test: qHTS assay to identify small molecule antagonists of the peroxisome proliferator-activated receptor delta (PPARd) signaling pathway (AID 743215; active = well fitted inhibition curve with a large enough effect in the signal ratio in the repeat runs, not every such curve was filed as active; the % refers to the signal ratio;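 also: cells stimulated with agonist L165041 at 300 nM final during compound exposure; series mostly up to about 62 µM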)
# Procedure, shortened: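 Screen format: qHTS, antagonist mode. HEK293H PPARd-bla cells received compound and 300 nM L165041 (final), 17 h, 37 C. Beta-lactamase detected via FRET substrate fluorescence, 2 h, room temperature.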
# [15] = qHTS assay to identify small molecule antagonists of the farnesoid-X-receptor (FXR) signaling pathway - cell viability counter screen (AID 743221; active = well fitted cell-killing curve with a large enough effect in the repeat runs, not every such curve was filed as active; also: nearly all actives have a fitted effect of over 50% in size; also: potency is read from the fitted curve at half-maximal effect)
# Procedure, shortened: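 Compound effects on cell number were measured as CellTiter-Glo luminescence in HEK 293T cells expressing FXR-UAS-bla, after 16 h at 37 C with 50 uM CDCA (final).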
# [16] = molecular target: Vitamin D3 receptor (Homo sapiens) (UniProt P11473); test: qHTS assay to identify small molecule agonists of the vitamin D receptor (VDR) signaling pathway (AID 743222; calls by dose curve)
# Procedure, shortened: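 Using LiveBLAzer B/G FRET detection, agonism was scored in VDR-bla cells exposed overnight (16 h, 37C) to DMSO-dissolved compounds; substrate incubation was 2 h at room temperature.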
# [17] = molecular target: Vitamin D3 receptor (Homo sapiens) (UniProt P11473); test: qHTS assay to identify small molecule antagonists of the vitamin D receptor (VDR) signaling pathway (AID 743223; active = well fitted inhibition curve with a large enough effect in the signal ratio in the repeat runs, not every such curve was filed as active; the % refers to the signal ratio)
# Procedure, shortened: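 Beta-lactamase activity in VDR-bla cells is measured by FRET substrate fluorescence (2 h, room temperature) after cells spend 16 h at 37C with test compound and 3 nM final 1alpha,25-dihydroxyvitamin D3.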
# [18] = molecular target: Bile acid receptor (Homo sapiens) (UniProt Q96RI1); test: qHTS assay to identify small molecule antagonists of the farnesoid-X-receptor (FXR) signaling pathway (AID 743217; active = well fitted inhibition curve with a large enough effect in the signal ratio in the repeat runs, not every such curve was filed as active; the % refers to the signal ratio)
# Procedure, shortened: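 Quantitative HTS, beta-lactamase reporter format: FXR-UAS-bla HEK 293T cells co-treated 16 h at 37 °C with compounds and 50 uM final chenodeoxycholic acid, then read by B/G FRET fluorescence.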
# [19] = molecular target: Bile acid receptor (Homo sapiens) (UniProt Q96RI1); test: qHTS assay to identify small molecule agonists of the farnesoid-X-receptor (FXR) signaling pathway (AID 743220; active = well fitted activation curve with a large enough effect in the signal ratio in the repeat runs, not every such curve was filed as active; the % refers to the signal ratio)
# Procedure, shortened: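 FXR-UAS-bla HEK 293T cells carrying a UAS-driven beta-lactamase reporter were plated for 5 h at 37C/5% CO2, then exposed to DMSO-dissolved Tox21 10K compounds for 16 h at 37C. A LiveBLAzer B/G FRET substrate was loaded for 2 h at room temperature before fluorescence reading.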
# [20] = qHTS assay to identify small molecule agonists of the farnesoid-X-receptor (FXR) signaling pathway - cell viability counter screen (AID 743218); also: nearly all actives have a fitted effect of over 45% in size
# Procedure, shortened: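 Same-well cytotoxicity check on FXR-UAS-bla HEK 293T cells: 5 h attachment, 16 h compound at 37 C, CellTiter-Glo luminescence read at room temperature after 30 min.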
# Sequence of Peroxisome proliferator-activated receptor gamma (Homo sapiens) (P37231 whole entry, looked up): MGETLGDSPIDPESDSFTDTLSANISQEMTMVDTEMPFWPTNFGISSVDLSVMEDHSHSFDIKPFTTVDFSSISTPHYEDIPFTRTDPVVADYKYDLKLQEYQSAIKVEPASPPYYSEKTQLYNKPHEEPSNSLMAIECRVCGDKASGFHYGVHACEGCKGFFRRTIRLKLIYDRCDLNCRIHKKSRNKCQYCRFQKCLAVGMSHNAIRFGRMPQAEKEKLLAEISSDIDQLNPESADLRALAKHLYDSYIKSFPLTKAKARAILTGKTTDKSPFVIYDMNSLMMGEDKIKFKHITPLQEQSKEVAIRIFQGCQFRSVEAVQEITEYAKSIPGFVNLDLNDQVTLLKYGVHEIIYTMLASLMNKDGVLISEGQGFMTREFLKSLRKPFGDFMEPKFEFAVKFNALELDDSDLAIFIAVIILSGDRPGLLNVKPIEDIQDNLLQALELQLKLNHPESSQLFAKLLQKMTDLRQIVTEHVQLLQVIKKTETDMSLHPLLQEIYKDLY
# Sequence of Bile acid receptor (Homo sapiens) (Q96RI1 whole entry, looked up): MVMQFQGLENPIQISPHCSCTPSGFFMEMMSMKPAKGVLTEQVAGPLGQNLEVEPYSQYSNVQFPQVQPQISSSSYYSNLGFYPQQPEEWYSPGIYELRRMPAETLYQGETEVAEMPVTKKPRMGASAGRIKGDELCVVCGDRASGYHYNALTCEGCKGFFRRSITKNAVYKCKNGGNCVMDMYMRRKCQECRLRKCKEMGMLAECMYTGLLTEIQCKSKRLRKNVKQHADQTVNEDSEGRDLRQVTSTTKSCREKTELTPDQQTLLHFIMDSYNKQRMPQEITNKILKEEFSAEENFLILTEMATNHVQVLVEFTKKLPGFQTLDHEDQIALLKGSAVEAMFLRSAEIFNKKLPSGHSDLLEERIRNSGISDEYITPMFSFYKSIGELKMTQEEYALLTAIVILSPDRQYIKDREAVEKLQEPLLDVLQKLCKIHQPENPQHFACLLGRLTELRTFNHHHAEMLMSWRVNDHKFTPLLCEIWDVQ
# Sequence of Vitamin D3 receptor (Homo sapiens) (P11473 whole entry, looked up): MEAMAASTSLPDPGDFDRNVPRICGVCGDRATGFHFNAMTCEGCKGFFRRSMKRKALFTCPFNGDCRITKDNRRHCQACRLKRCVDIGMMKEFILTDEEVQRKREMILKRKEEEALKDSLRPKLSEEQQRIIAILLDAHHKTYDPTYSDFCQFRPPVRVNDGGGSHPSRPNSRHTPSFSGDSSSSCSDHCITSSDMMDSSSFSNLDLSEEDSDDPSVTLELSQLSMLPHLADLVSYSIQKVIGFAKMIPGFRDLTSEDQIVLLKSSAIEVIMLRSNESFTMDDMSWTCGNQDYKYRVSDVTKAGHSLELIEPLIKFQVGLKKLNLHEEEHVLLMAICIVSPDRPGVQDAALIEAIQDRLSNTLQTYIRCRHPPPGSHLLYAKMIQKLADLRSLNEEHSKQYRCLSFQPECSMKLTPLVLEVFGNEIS
# Sequence of Peroxisome proliferator-activated receptor delta (Homo sapiens) (Q03181 whole entry, looked up): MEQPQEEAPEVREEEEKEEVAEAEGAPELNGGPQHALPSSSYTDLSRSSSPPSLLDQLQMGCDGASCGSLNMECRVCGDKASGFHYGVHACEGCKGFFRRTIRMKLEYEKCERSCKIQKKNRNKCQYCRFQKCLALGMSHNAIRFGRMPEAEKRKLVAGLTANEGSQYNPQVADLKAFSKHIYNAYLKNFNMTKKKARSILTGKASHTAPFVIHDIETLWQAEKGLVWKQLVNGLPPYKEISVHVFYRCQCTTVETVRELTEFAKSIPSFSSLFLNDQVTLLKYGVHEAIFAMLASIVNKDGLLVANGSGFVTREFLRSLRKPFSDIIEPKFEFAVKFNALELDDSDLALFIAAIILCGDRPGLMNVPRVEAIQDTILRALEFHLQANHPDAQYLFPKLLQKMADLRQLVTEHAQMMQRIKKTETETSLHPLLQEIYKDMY
# Sequence of Aryl hydrocarbon receptor (Homo sapiens) (P35869 whole entry, looked up): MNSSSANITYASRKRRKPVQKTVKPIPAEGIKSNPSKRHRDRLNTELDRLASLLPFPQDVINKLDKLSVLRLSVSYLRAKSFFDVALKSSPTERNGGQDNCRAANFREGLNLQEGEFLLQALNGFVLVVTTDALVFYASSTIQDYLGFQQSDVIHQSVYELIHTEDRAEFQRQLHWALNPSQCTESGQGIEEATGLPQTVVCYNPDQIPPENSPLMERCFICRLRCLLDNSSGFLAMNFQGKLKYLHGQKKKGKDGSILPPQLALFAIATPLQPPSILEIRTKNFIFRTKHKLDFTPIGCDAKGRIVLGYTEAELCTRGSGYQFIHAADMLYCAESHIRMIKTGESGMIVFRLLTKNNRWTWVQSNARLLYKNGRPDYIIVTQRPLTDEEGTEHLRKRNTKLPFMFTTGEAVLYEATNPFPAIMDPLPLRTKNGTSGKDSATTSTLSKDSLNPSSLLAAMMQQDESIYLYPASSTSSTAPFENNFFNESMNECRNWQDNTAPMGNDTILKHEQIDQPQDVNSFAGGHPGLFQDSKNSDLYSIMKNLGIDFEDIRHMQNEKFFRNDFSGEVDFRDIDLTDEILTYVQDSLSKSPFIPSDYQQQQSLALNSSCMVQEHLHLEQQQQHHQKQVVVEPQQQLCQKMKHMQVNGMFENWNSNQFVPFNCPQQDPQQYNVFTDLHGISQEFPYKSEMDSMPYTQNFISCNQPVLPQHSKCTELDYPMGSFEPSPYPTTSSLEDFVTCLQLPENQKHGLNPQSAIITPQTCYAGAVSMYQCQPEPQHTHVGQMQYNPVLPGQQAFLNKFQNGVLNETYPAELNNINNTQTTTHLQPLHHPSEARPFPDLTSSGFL
SMILES,Potency [1],Potency [2],Potency [3],Potency [4],Potency [5],Potency [6],Potency [7],Potency [8],Potency [9],outcome [10],Potency [11],outcome [12],Potency [13],outcome [14],Potency [15],outcome [16],Potency [17],outcome [18],outcome [19],Potency [20]
CCN(CC)C(C)=O,inactive,inactive,inactive,inactive,inactive,inactive,inactive,inactive,inactive,inactive,inactive,inactive,inactive,inactive,inactive,inactive,inactive,–,–,–
OCC1CC2CC1C1CCC(CO)C21 (stereo not given),inactive,inactive,inactive,inactive,inactive,inactive,inactive,inactive,inactive,inactive,inactive,inactive,inactive,inactive,24.5 µM (active),inactive,inactive,inactive,inactive,–
COC(=O)C(C)=O,inactive,inactive,inactive,inactive,inactive,inactive,inactive,inactive,inactive,inactive,inactive,inactive,inactive,inactive,inactive,inactive,inactive,–,–,inactive
CCCC[C@H]1CN(CC2CCOCC2)C(=O)OC12CCN(C1(C)CCN(C(=O)c3c(C)ncnc3C)CC1)CC2,inactive,inactive,inactive,inactive,inactive,inactive,inactive,inactive,inactive,–,inactive,inactive,–,inactive,inactive,–,–,–,–,inactive
CNS(=O)(=O)Cc1ccc2[nH]cc(CCN(C)C)c2c1,inactive,inactive,inactive,inactive,inactive,inactive,inactive,–,inactive,inactive,inactive,inactive,–,inactive,inactive,inactive,–,inactive,inactive,inactive
CC(C)(C)c1cc(CCC(=O)OCC(COC(=O)CCc2cc(C(C)(C)C)c(O)c(C(C)(C)C)c2)(COC(=O)CCc2cc(C(C)(C)C)c(O)c(C(C)(C)C)c2)COC(=O)CCc2cc(C(C)(C)C)c(O)c(C(C)(C)C)c2)cc(C(C)(C)C)c1O,inactive,inactive,inactive,inactive,inactive,inactive,inactive,inactive,inactive,inactive,inactive,inactive,inactive,inactive,inactive,inactive,inactive,inactive,inactive,inactive
CC(=O)O[C@@H]1C(=O)O[C@@H]2[C@H]1OC(=O)[C@@H]2OC(C)=O,inactive,inactive,inactive,inactive,–,inactive,10.6 µM (active),inactive,inactive,inactive,inactive,inactive,–,–,inactive,–,–,–,–,inactive
CCCCCCOC(=O)CCC,inactive,inactive,inactive,inactive,–,inactive,inactive,inactive,inactive,inactive,inactive,–,inactive,inactive,inactive,inactive,–,–,inactive,inactive
O=C(NN1CCCC1)NS(=O)(=O)c1ccc(Cl)cc1,inactive,inactive,inactive,inactive,inactive,–,inactive,inactive,inactive,inactive,inactive,inactive,inactive,inactive,inactive,inactive,inactive,inactive,inactive,inactive
c1ccc(-c2nc[nH]c2-c2ccccc2)cc1,inactive,inactive,inactive,inactive,inactive,inactive,–,inactive,inactive,inactive,inactive,–,–,inactive,inactive,–,inactive,–,–,inactive
N#Cc1cc2ccccc2c2ccccc12,inactive,61.4 µM (active),inactive,inactive,inactive,inactive,–,inactive,inactive,inactive,–,inactive,inactive,inactive,inactive,inactive,inactive,inactive,inactive,inactive
COC(=O)CSc1cc(N=c2sc(=O)n3n2CCCC3)c(F)cc1Cl,inactive,inactive,inactive,inactive,inactive,inactive,–,–,inactive,inactive,inactive,inactive,–,inactive,inactive,inactive,inactive,inactive,inactive,–
COc1ccccc1OC(=O)Oc1ccccc1OC,inactive,inactive,inactive,inactive,–,inactive,inactive,inactive,inactive,inactive,inactive,–,inactive,–,inactive,inactive,inactive,–,–,inactive
C=C(C)C(=O)OCCOc1ccccc1,inactive,inactive,inactive,inactive,inactive,inactive,inactive,–,inactive,–,inactive,inactive,inactive,inactive,inactive,inactive,inactive,–,–,inactive
Cc1ccc(C(C)c2ccc(C)c(C)c2)cc1C,inactive,inactive,inactive,inactive,inactive,inactive,–,–,inactive,inactive,inactive,inactive,–,inactive,inactive,inactive,inactive,–,–,inactive
S=C(S)NCCNC(=S)S,inactive,inactive,inactive,inactive,–,inactive,60 µM (active),inactive,inactive,inactive,inactive,–,inactive,–,inactive,inactive,–,–,–,–

# Source: PubChem BioAssay (Tox21)
